PubChem BioAssay AID441 (NMMLSC, 2006)
In all, about 24,000 compounds went through this assay and about 70 (0.3%) were called active. What follows is part of a selection rich in actives, with near analogues and random picks from the rest. Unmarked numbers belong to inactive results. No stated cut-off is given here; in the data, active means inhibition above about 30%; inconclusive means no clear call, values can overlap the other calls; inactive means below that.

Target: N-formyl peptide receptor 2 (Homo sapiens) (UniProt P25090)
Assay: human FPRL1 ligands by binding competition, primary screen, cell-based, FPR counter-screen, flow cytometry (AID 441);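 further: 0% = buffer alone and 100% = receptor blocker peptide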
Details: FPRL1-expressing cells, fluorescent ligand binding inhibition, stronger effect = higher value, concentration not given here

Chain of N-formyl peptide receptor 2 (Homo sapiens) (P25090 whole entry, looked up): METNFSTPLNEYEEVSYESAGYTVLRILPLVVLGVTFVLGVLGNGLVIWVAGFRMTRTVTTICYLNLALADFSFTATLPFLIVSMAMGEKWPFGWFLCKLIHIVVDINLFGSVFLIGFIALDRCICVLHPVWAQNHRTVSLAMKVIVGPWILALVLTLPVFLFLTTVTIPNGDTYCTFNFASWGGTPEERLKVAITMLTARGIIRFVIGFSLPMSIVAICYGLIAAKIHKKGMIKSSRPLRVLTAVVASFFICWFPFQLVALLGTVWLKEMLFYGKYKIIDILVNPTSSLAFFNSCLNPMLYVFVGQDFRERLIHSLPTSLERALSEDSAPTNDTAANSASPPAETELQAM

Compound | inhibition
COc1ccccc1CNC(=O)Cn1cc2c(n1)CCCC2 | -1.9%
COc1ccc(NC(=O)C2CCCN(S(=O)(=O)c3cccc4cccnc34)C2)cc1 (stereo not given) | -6%
CCCS(=O)(=O)Nc1c(C(=O)O)[nH]c2ccccc12 | 2.1%
CCOC(=O)c1ccc(NC(=O)Cn2nnc(-c3ccc(C)cc3)n2)cc1 | 3.3%
Cc1noc(C)c1S(=O)(=O)NCCc1ccc(S(N)(=O)=O)cc1 | 3%
CCOC(=O)N1CCN(C(=O)c2ccc3nc4cc(Cl)ccc4c(=O)n3c2)CC1 | -10%
CCN(CC)CCNC(=O)C1c2ccccc2C(=O)N(C)C1c1cn(C)c2ccccc12 (stereo not given) | 9.3%
CCOC(=O)c1cn(CC(=O)Nc2ccc(C(C)C)cc2)nn1 | 1.8%
CCOC(=O)c1ccc2[nH]c(C)c(CN3CCN(C)CC3)c(=O)c2c1 | -3.9%
O=C1CC(c2ccccc2)CC(O)=C1C=NCCN1CCOCC1 (stereo not given) | 1.2%
Cc1cc(C)c(C#N)c(SCc2[nH]nc3c2C(c2ccccc2)C(C#N)=C(N)O3)n1 (stereo not given) | -9.6%
CCn1c(SCC(=O)Nc2ccccc2F)nc2c(c1=O)SC(C)C2 (stereo not given) | 4.3%
COc1ccc(N2C(=O)CCC(C(=O)N(C)C3CCCCC3)C2c2ccc(OC)c(OC)c2)cc1 (stereo not given) | -4.6%
Cc1cc(Nc2ccccc2)n(CCC#N)n1 | 9.1%
CCn1ncc(Br)c1C(=O)Nc1cc(C)ccc1F | -0.1%
COc1cc2c(cc1OC)C(c1ccc(C)o1)CC(=O)N2 (stereo not given) | -0.6%
CCOC(=O)c1nc(-c2ccc3c(c2)OCO3)[nH]c1C | -7.4%
CC1CCC(NS(=O)(=O)c2ccc3c(c2)n(C)c(=O)c(=O)n3C)CC1 (stereo not given) | -4.7%
O=C(NCc1ccco1)c1cccn2c(=O)c3cc(Br)ccc3nc12 | -9.9%
CCCS(=O)(=O)N1CCCC(C(=O)NCCN2CCCCC2C)C1 (stereo not given) | 3.4%

Compound | inhibition
CCOC(=O)c1oc2ccccc2c1NC(=O)c1cccs1 | -9.1%
COc1ccc(Cc2nnc(NC(=O)Cc3cccs3)s2)cc1 | -1.5%
O=C(Cn1cnc2c(nnn2Cc2ccc(F)cc2)c1=O)NCc1ccc2c(c1)OCO2 | -2.3%
CC1Cc2cc(/C(O)=C3\C(=O)C(=O)N(CCN4CCOCC4)C3c3ccccc3F)ccc2O1 (stereo not given) | 30.8% (active)
CCOC(=O)N1CCC(Nc2c(NCCN3CCN(c4cccc(Cl)c4)CC3)c(=O)c2=O)CC1 | 8%
COCCN1C(=O)c2oc3c(C)cc(C)cc3c(=O)c2C1c1cccc(O)c1 (stereo not given) | -10.9%
O=C(NCc1ccco1)C1CCCN(S(=O)(=O)c2cnc[nH]2)C1 (stereo not given) | 0.2%
Cn1c(=O)c2[nH]c(NCC3CCCO3)nc2n(-c2ccccc2)c1=O (stereo not given) | -0.4%
CN(C)S(=O)(=O)c1ccc(Oc2ccc(S(=O)(=O)N(C)C)cc2)cc1 | 0.3%
COc1ccc(-c2noc(-c3cccc(OC)c3OC)n2)cc1OC | -2.6%
CCCS(=O)(=O)N1CCC(C(=O)NCCCN(C)Cc2ccccc2)CC1 | -2.9%
CN(C)/C=C1\C=C(c2ccccc2)OC1=O | -0.8%
CC1=C(C(=O)Nc2ccccc2)C(c2cccs2)C(C#N)=C(SCC#N)N1 (stereo not given) | -2.4%
CCOC(=O)c1cnc(-n2nc(C)cc2C)nc1Nc1cccc(C(C)=O)c1 | 9%
CCN1CCN(c2ncnc3c2oc2nc(C)c4c(c23)CC(C)(C)OC4)CC1 | 1.2%
Cc1cc(=O)n2nc(N3CCCC(C(=O)NCCC4=CCCCC4)C3)sc2n1 (stereo not given) | 3%
COc1cc(C2C(C(=O)c3ccc(C)o3)=C(O)C(=O)N2Cc2cccnc2)ccc1O (stereo not given) | 28.1%
CCOC(=O)Nc1ccccc1N1C(=O)c2ccccc2C1=O | -0.1%
COc1cccc(OCC(O)CN2CCN(CCO)CC2)c1 (stereo not given) | 2.6%
COc1ccc(CCNC(=O)CSc2nnc(CNC(=O)c3cccs3)o2)cc1OC | 1.2%

Compound | inhibition
CCCn1cc(SCC(N)=O)c2ccccc21 | 0.9%
O=C(CCN1C(=O)c2ccccc2C1=O)NCCN1CCOCC1 | 3.1%
CCOc1cccc(/C(O)=C2/C(=O)C(=O)N(CCOC)C2c2ccncc2)c1 (stereo not given) | -3.8%
CCCCOc1ccc(C(=O)NCc2ccco2)cc1 | -9.3%
c1ccc(Cc2nn3c(Cn4cnc5ccccc54)nnc3s2)cc1 | 4.2%
Nc1scc(-c2ccncc2)c1Cl | -8.7%
O=C1CCc2cc(S(=O)(=O)N3CCC(C(=O)NCc4ccccc4Cl)CC3)ccc2N1 | -0.3%
O=C(CN1C(=O)CCS(=O)(=O)c2ccccc21)NCc1ccc(F)cc1 | 1.5%
COc1ccc(/C(O)=C2/C(=O)C(=O)N(CC3CCCO3)C2c2ccc(OC)c(OC)c2)cc1 (stereo not given) | -7.5%
Cc1nc2ccccc2c2oc(C(=O)NCC3CCCO3)cc12 (stereo not given) | 3.5%
CC(=O)NC1CC2CCCC(C1)N2CC(=O)Nc1ccccc1 (stereo not given) | 2.2%
CCOC(=O)c1nnn(-c2nonc2OC)c1-c1ccccc1 | 5.9%
CCOc1nc(OCC)nc(-n2cc(-c3ccccc3)nn2)n1 | 3%
COc1ccc(-c2nnc(SCC(=O)NC3CCCCC3)o2)cc1OC | 2.7%
O=C(O)Cc1ccc(NC(=O)C2CCCCC2C(=O)O)cc1 (stereo not given) | -3.1%
Cc1cccc(NC(=O)CN2CCCN(S(=O)(=O)c3ccc(Br)s3)CC2)c1 | 6.3%
Cc1ccc(-c2nc(CS(=O)CC(=O)NC3CCCC3)c(C)o2)cc1 (stereo not given) | 1.4%
COC(=O)[C@H](C(C)C)n1c(C)c(C(C)=O)c(C(C)=O)c1C | 31.1% (active)
CCCCN(CC)C(=O)CN(C)S(=O)(=O)c1cccc2nsnc12 | 1%
Cn1c(C(=O)N2CCC(C(N)=O)CC2)cc2c(=O)n(C)c3ccccc3c21 | -1.2%
